The record followed here is PubChem BioAssay (Tox21).

Records with an inconclusive call do not appear. Where a call stands in place of a potency, no number is given. A number with no mark means an inactive call. Active and inactive are the calls of the source. The call rests on the fitted dose curve; in most records, active means well fitted curve in the direction sought with a large enough effect in the repeat runs; inconclusive means weak or mixed curves; inactive means no such curve, though single readings can be large; an effect the other way counts as inactive or inconclusive.

One assay in a line: Caspase-3/7 induction in HepG2 cells by small molecules, qHTS assay (AID 1346978). Further: nearly all actives have a fitted effect of over 15% in size. To be noted: HepG2 caspase-3/7 activation, Caspase-Glo luminescence, 17 h; series mostly up to 92.4 µM. Summed up:
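Wild-type HepG2 cells, 2,000/well, settled 5 hr at 37 C and 5% CO2, then compound-treated for 17 hr; caspase-3/7 activity read by luminescent Caspase-Glo 3/7 after 30 min at room temperature.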
Take `O=NN(CCCl)C(=O)NCCCl`: the Potency result was “inactive”. Consider `O=C(O)CCS`, for which the Potency result is “inactive”.

With `CSSc1ccoc1C`, the Potency entry is “inactive”. `O=C1OC[C@H](Cc2cccc(O)c2)[C@H]1Cc1cccc(O)c1`: the Potency result was “inactive”. Consider `Nc1ccn([C@H]2CS[C@@H](CO)O2)c(=O)n1`, for which the Potency result is “inactive”. Regarding `FC(F)(F)C(F)(F)C(F)(F)C(F)(F)CCI`, the Potency entry was “inactive”. For `CCCCCCCCCCCCCCCC(=O)OCC`, the Potency entry is “inactive”. For `Nc1ccc(N=Nc2ccc(N)cc2)cc1`, the Potency result is “inactive”. Same read-out and setting: the value for `CC1C(C)(C)C2=C(C(=O)CCC2)C1(C)C` (stereo unspecified) was “inactive”. Regarding `COC(=O)c1sccc1S(N)(=O)=O`, the Potency result was “inactive”. As for `CCCCCCOC(=O)CCCCC`, the Potency result was “inactive”. Still for that read-out and setting: the value for `O=c1[nH][nH]c(=O)c2cc([N+](=O)[O-])ccc12` was “inactive”; that for `CCC(=O)OCc1ccc(OC)cc1` was “inactive”; that for `CNC1CCCN(c2c(F)cc3c(=O)c(C(=O)O)cn(C4CC4)c3c2OC)C1` (stereo unspecified) was “inactive”.

In the case of `Nc1ccc(S(=O)(=O)NCc2ccccc2)cc1`, the Potency entry was “inactive”. For the compound `CC(=O)N[C@@H](Cc1ccc(O)cc1)C(=O)O`, the Potency result is “inactive”. Same read-out and setting: the value for `CC(C)(C)NCC(O)COc1cccc2c1C[C@H](O)[C@H](O)C2` (stereo partly specified) was “inactive”. `CCC(Cl)CC(Cl)C(Cl)C(Cl)C(Cl)C(C)Cl` (stereo unspecified): the caspase activation is -16.4% [at 19 µM]. `CC(C)c1ccc(C#N)cc1`: the Potency result was “inactive”.

As to `CC1=CC[C@@]23C[C@@H]1C(C)(C)[C@@H]2CC[C@H]3C`, the Potency result is “inactive”.

In the case of `Cc1cccc2sc(N)nc12`, the Potency result was “inactive”. Same read-out and setting: as for `CCN(CC)CC(=O)Nc1c(C)cccc1C(=O)OC`, the entry is “inactive”. On the same count and under the same terms, the value for `CN=C(N)NC(=O)Nc1c(C)cccc1C` was “inactive”. In the case of `CCCCCCCCCCCCCCN(C)C`, the caspase activation is 1.09% [at 19 µM]. For the compound `C=CC(=O)NC(C)C`, the Potency entry is “inactive”. In the case of `O=C(O)c1cccc(C[C@@H]2COc3ccc(OCc4nc5cc(F)ccc5s4)cc3[C@@H]2O)c1`, the Potency result was “inactive”. For the compound `O=C(O)CO`, the Potency result is “inactive”. On the same count and under the same terms, the value for `CCCCC[C@H](O)/C=C/[C@H]1[C@H](O)CC(=O)[C@@H]1C/C=C\CCCC(=O)O` was “inactive”; that for `Cc1ccc(N(CC2=NCCN2)c2cccc(O)c2)cc1` was “inactive”. Take `CC(C)C(=O)OCCOc1ccccc1`: the Potency result was “inactive”. Consider `O=C1CC[C@@H](C(=O)O)N1`, for which the Potency result is “inactive”. Same read-out and setting: the value for `CCCCOCCOC(=O)c1cccnc1` was “inactive”; that for `COC(=O)CC(C(C)=O)C(=O)OC` (stereo unspecified) was “inactive”; that for `CC(C)(O)c1coc(S(=O)(=O)NC(=O)Nc2c3c(cc4c2CCC4)CCC3)c1` was “inactive”.

For `COC(CC(C)CCCC(C)(C)O)OC` (stereo unspecified), the Potency entry is “inactive”. In the case of `C[C@H](CS)C(=O)N1CCC[C@H]1C(=O)O`, the Potency result is “inactive”.

For `CC(=O)Oc1cccc(O)c1`, the Potency result was “inactive”. Turning to `CSCC[C@H](NC(=O)[C@H](Cc1c[nH]c2ccccc12)NC(=O)CCNC(=O)OC(C)(C)C)C(=O)N[C@@H](CC(=O)O)C(=O)N[C@@H](Cc1ccccc1)C(N)=O`, the Potency entry was “inactive”. `Cc1cccc(C)c1NC(=O)c1cc(S(N)(=O)=O)c(Cl)cc1O`: the Potency result was “inactive”.

A further assay in a line: Caspase-3/7 induction in CHO-K1 cells by small molecules, qHTS cell viability counter screen (AID 1346979). Further: nearly all actives have a fitted effect of over 35% in size. Further: potency means the concentration at half of the fitted maximal effect. To be noted: CellTiter-Fluor fluorescence, 17 h; series mostly up to 92.4 µM. An outline of the steps:
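Viability readout by fluorescence (CellTiter-Fluor) on wild-type CHO-K1 cells exposed for 16hr at 37C and 5% CO2 to compounds delivered in DMSO; reagent incubated 1hr before reading.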
(In qHTS, concentration-response curves come from the screen itself.)
Regarding `O=NN(CCCl)C(=O)NCCCl`, the Potency entry was “inactive”. As to `O=C(O)CCS`, the Potency entry was “inactive”. Turning to `CSSc1ccoc1C`, the Potency result is “inactive”. Same read-out and setting: as for `O=C1OC[C@H](Cc2cccc(O)c2)[C@H]1Cc1cccc(O)c1`, the entry is “inactive”; as for `Nc1ccn([C@H]2CS[C@@H](CO)O2)c(=O)n1`, “inactive”.

Consider `FC(F)(F)C(F)(F)C(F)(F)C(F)(F)CCI`, for which the Potency entry is “inactive”.

In the case of `CCCCCCCCCCCCCCCC(=O)OCC`, the Potency result is “inactive”.

For the compound `Nc1ccc(N=Nc2ccc(N)cc2)cc1`, the Potency was 24.3 µM (active). As to `CC1C(C)(C)C2=C(C(=O)CCC2)C1(C)C` (stereo unspecified), the Potency entry was “inactive”.

Consider `COC(=O)c1sccc1S(N)(=O)=O`, for which the Potency result is “inactive”. The same measure, in the same setting: the value for `CCCCCCOC(=O)CCCCC` was “inactive”. Same read-out and setting: the value for `O=c1[nH][nH]c(=O)c2cc([N+](=O)[O-])ccc12` was “inactive”; that for `CCC(=O)OCc1ccc(OC)cc1` was “inactive”. On the same count and under the same terms, as for `CNC1CCCN(c2c(F)cc3c(=O)c(C(=O)O)cn(C4CC4)c3c2OC)C1` (stereo unspecified), the entry is “inactive”; as for `Nc1ccc(S(=O)(=O)NCc2ccccc2)cc1`, “inactive”; as for `CC(=O)N[C@@H](Cc1ccc(O)cc1)C(=O)O`, “inactive”.

Consider `CC(C)(C)NCC(O)COc1cccc2c1C[C@H](O)[C@H](O)C2` (stereo partly specified), for which the Potency result was “inactive”. For the compound `CCC(Cl)CC(Cl)C(Cl)C(Cl)C(Cl)C(C)Cl` (stereo unspecified), the activity change, negative = cytotoxicity is 10.4% [at 19 µM]. Take `CC(C)c1ccc(C#N)cc1`: the Potency entry was “inactive”. As to `CC1=CC[C@@]23C[C@@H]1C(C)(C)[C@@H]2CC[C@H]3C`, the Potency result was “inactive”. As for `Cc1cccc2sc(N)nc12`, the Potency entry was “inactive”. On the same count and under the same terms, the value for `CCN(CC)CC(=O)Nc1c(C)cccc1C(=O)OC` was “inactive”; that for `CN=C(N)NC(=O)Nc1c(C)cccc1C` was “inactive”. With `CCCCCCCCCCCCCCN(C)C`, the activity change, negative = cytotoxicity was 2.75% [at 19 µM]. In the case of `O=C(O)c1cccc(C[C@@H]2COc3ccc(OCc4nc5cc(F)ccc5s4)cc3[C@@H]2O)c1`, the Potency entry is “inactive”. With `O=C(O)CO`, the Potency result was “inactive”. The same measure, in the same setting: as for `CCCCC[C@H](O)/C=C/[C@H]1[C@H](O)CC(=O)[C@@H]1C/C=C\CCCC(=O)O`, the entry is “inactive”; as for `Cc1ccc(N(CC2=NCCN2)c2cccc(O)c2)cc1`, “inactive”. In the case of `CC(C)C(=O)OCCOc1ccccc1`, the Potency result is “inactive”. The same measure, in the same setting: as for `O=C1CC[C@@H](C(=O)O)N1`, the entry is “inactive”; as for `CCCCOCCOC(=O)c1cccnc1`, “inactive”. On the same count and under the same terms, the value for `COC(=O)CC(C(C)=O)C(=O)OC` (stereo unspecified) was “inactive”; that for `CC(C)(O)c1coc(S(=O)(=O)NC(=O)Nc2c3c(cc4c2CCC4)CCC3)c1` was “inactive”. Still for that read-out and setting: as for `COC(CC(C)CCCC(C)(C)O)OC` (stereo unspecified), the entry is “inactive”; as for `C[C@H](CS)C(=O)N1CCC[C@H]1C(=O)O`, “inactive”; as for `CSCC[C@H](NC(=O)[C@H](Cc1c[nH]c2ccccc12)NC(=O)CCNC(=O)OC(C)(C)C)C(=O)N[C@@H](CC(=O)O)C(=O)N[C@@H](Cc1ccccc1)C(N)=O`, “inactive”. As to `Cc1cccc(C)c1NC(=O)c1cc(S(N)(=O)=O)c(Cl)cc1O`, the Potency result is “inactive”.
